Assay results published in ChEMBL document CHEMBL3988442, “University of Dundee, Small-Polar-MMV Screening Library” (2021).
Out of some 48,000 compounds screened, about 13,000 (27%) showed an effect of 50% or more. The list shows a part of the results.

The compounds below were run on Wolbachia pipientis (assay: Anti-Wolbachia Cell-Based Screen). Details: 5 µM.
Type: functional
Design: scale not given: in the data most compounds retested in dose-response had high values

Structure (SMILES)	Percent Effect [%]
CC(c1nc(C2CC2)no1)N(C)Cc1ccc(C#N)cc1 (stereo not given)	15.66
Cc1cc(C)n(CCCN(C)C(=O)C2COc3ccccc3C2)n1 (stereo not given)	-47.38
Cc1nn(C)c(N2CCOCC2)c1CNCc1ccccc1CO	115.8
Cn1cc(C(=O)Nc2ccc(CC(=O)NCC(F)(F)F)cc2)nn1	-7.927
Cc1nccn1-c1cc(CNC(=O)N2CCSCC2)ccn1	-3.633
COCCN1CCC2(CC1)CC1(CCN(S(C)(=O)=O)CC1)N(C)C2=O.O=C(O)C(F)(F)F	-9.423
Cc1cccnc1C(Nc1nccc(C2CCCC2)n1)C1CC1 (stereo not given)	-13.6
COC(C)(C)C(=O)N[C@H]1CN(c2ncccc2C(N)=O)C[C@@H]1C(C)C	2.672
CCC(=O)N1CCN(C(=O)Nc2cccc(F)c2)[C@H]2CS(=O)(=O)C[C@H]21	4.618
Fc1cccc(Nc2nc(N3CCCC3)nc3c2CNCC3)c1	142.6
CCN1Cc2cc(F)ccc2N(C(=O)C2CCC2)CCC1=O	113.5
CC(Cn1ccnc1)NC(=O)NCCN1CCc2ccccc2C1 (stereo not given)	3.376
Cc1cccc2[nH]c(C3CCN(C(=O)c4ccc[nH]4)CC3)nc12	-3.208
CCc1nccn1C1CCCN(C(=O)c2ccc(C(=O)NC)nc2)C1 (stereo not given)	-5.671
CN(C1CCCCC1)S(=O)(=O)N1CCN(Cc2ccon2)CC1	-9.326
Cc1cc(-c2c(C)c(-c3cnn(C)c3)nc(N)c2C#N)oc1C	17.25
CC(=O)N1CCCN(Cc2csc(C)n2)c2ccccc21	0.8232
CCOc1ncccc1Cn1cc(-c2cncnc2)nn1	-4.97
Cc1nc(CN2CCCC(CCc3cccc(C(F)(F)F)c3)C2)co1 (stereo not given)	-5.657
Cc1nc(C)c(C(=O)N2CCc3nnc(C4CCCCN4C)n3CC2)o1 (stereo not given)	112.5
Cc1ccc(C(C(=O)N2CC(c3ccccn3)C2)N(C)C)cc1 (stereo not given)	13.16
Cc1cc(N2CCCN(C(=O)Cc3csc(C)n3)CC2)ccn1	-22.63

Structure (SMILES)	Percent Effect [%]
Cc1noc(C2CCN(C(C)c3nc(C4CC4)no3)CC2)n1 (stereo not given)	2.218
CN1[C@H](CN2CCCC2)C[C@@H]2CN(C(=O)c3ccsc3)CC[C@@H]21	81.43
Cc1nccn1-c1ccc(C(C)NCCC(C)C)cc1 (stereo not given)	-1.351
COc1nc(N2CCC(CC(N)=O)CC2)ncc1Br	4.929
O=c1c2ccccc2ncn1Cc1cc(C2CC2)[nH]n1	98.49
CCCn1nc(C(=O)NCCc2nnc3n2CCC3)ccc1=O	5.324
Cc1ccc(C(C(=O)NCCc2nc(C)cc(=O)[nH]2)N(C)C)cc1 (stereo not given)	-13.39
COCC(=O)N1CC[C@@H]2O[C@@H](COCC3CCOCC3)CC[C@@H]21	-13.21
CN(Cc1ccccc1)C1(C(=O)NC(CO)CO)Cc2ccccc2C1	2.959
COc1c(C2CCCN2C(=O)Cc2c(C)noc2C)c(C)nn1C (stereo not given)	-5.371
O=C(O)C(F)(F)F.c1ccn(Cc2noc3c2CN(Cc2ccsc2)CC3)c1	-2.985
C[C@@H]1CN(c2nc(N)nc3c2CCC3)C[C@]1(C)O	-4.313
CCCS(=O)(=O)NCCc1ncc(CC)s1	98.37
CCCNC(=O)C(C)Nc1ccc(OCC)cc1 (stereo not given) [PROPETAMIDE]	-10.93
CN(C)C[C@@H]1CCC[C@@H]2CN(c3nccc(C(F)(F)F)n3)C[C@@H]21.O=C(O)C(F)(F)F	-9.332
Cc1ncsc1-c1nc(Cc2cccs2)nn1C1CCN(C)CC1	-9.082
CN(C)c1cc(CNC(=O)Nc2nncs2)ccn1	51.52
O=C(CN1CCCCCC1=O)NC1CCc2nccn2C1 (stereo not given)	0.7111
CS(=O)(=O)NCc1cc(=O)n2c(n1)CN(Cc1ccco1)CCC2.O=C(O)C(F)(F)F	-0.8444
CC(C)N(C)Cc1ncn2c1CN(C(=O)C1CCCO1)CCC2 (stereo not given)	102
Cc1nc2ccccc2n1Cc1cc(C(=O)N(C)C2CCOCC2)no1	169.5
COCC1CN(C(=O)c2ccco2)Cc2cn(C)nc21.O=C(O)C(F)(F)F (stereo not given)	-0.009633

Structure (SMILES)	Percent Effect [%]
CN(Cc1nnc2ccccn12)C(=O)CCC1CCCC1	-7.535
O=C(CCNS(=O)(=O)c1cccnc1)N1CCCCC1	-5.593
CCc1cnc(NCc2nc(COC)no2)nc1	3.706
NC(=O)N1CCCC(C(=O)Nc2cccc(Cl)c2)C1 (stereo not given)	3.636
CCCc1nn(Cc2csc(CC)n2)c(=O)o1	0.8831
Cc1noc(C)c1CNc1cc(N2CCCC2CO)ncn1 (stereo not given)	-3.514
CC(Oc1cc(Cl)cc(Cl)c1)C(=O)NCCOCC(N)=O (stereo not given)	92.53
Cn1c(-c2cccs2)nn(CCNS(=O)(=O)c2ccccc2Cl)c1=O	11.66
Cc1ccc(C(=O)N2CCC3(CCN3c3ncccn3)C2)cn1.O=C(O)C(F)(F)F (stereo not given)	98.39
CC(C)c1cnc(CN2C(=O)CC3(CCSC3)C2=O)o1 (stereo not given)	17.31
CO[C@@H]1CCN(Cc2cccs2)[C@H]1Cc1ccncc1	4.278
COc1ccc(CN2C[C@@H]3CCCO[C@@H]3[C@H](NC(=O)CC3CC3)C2)cc1	-5.236
Cl.O=C(OCC1CCCN1)c1cccc(NC(=O)c2ccco2)c1 (stereo not given)	-13.38
Cl.Cl.O=C(NCc1cncc2c1CCN(C1CCOCC1)C2)c1ccno1	114.6
Cc1ccc(NC2CCCN(CCCc3ccccc3)C2)nn1 (stereo not given)	90.19
COc1ccc(F)cc1C(=O)N1C[C@H]2CC[C@@H]1CN(c1ncccn1)C2	11.2
COc1ncccc1C(=O)N1CCC2(CC1)CC(OC)CO2.O=C(O)C(F)(F)F (stereo not given)	101.4
Cc1ccc(N2CCCC3(COCCN(c4nccs4)C3)C2)nn1.O=C(O)C(F)(F)F.O=C(O)C(F)(F)F (stereo not given)	-0.6863
Cc1ccc(NC(=O)[C@@H]2C[C@H](C(=O)O)CN(Cc3sccc3C)C2)cn1	101.2
CCCNC(=O)C1(Cc2cc(-c3ccccc3)no2)CCN(C(C)=O)C1 (stereo not given)	76.91
COCc1cc(O)nc(C2CCCN(Cc3cc(OC)ccc3F)C2)n1 (stereo not given)	-12.81
